# In article PMC5540273 (PLoS ONE, 2017):
# Assays:
# Settings in all cases: concentration: 1 μM, replicates: in singlicate; n = 1
# [1] = tested on: DDR2
# [2] = tested on: T1, DLK
# T1 construct: gene MAP3K12
# [3] = tested on: T2, DMPK2
# T2 construct: gene CDC42BPG
# [4] = tested on: DMPK
# [5] = tested on: T3, DRAK1
# T3 construct: gene STK17A
# [6] = tested on: T4, DRAK2
# T4 construct: gene STK17B
# [7] = tested on: DYRK1A
# [8] = tested on: DYRK1B
# [9] = tested on: DYRK2
# [10] = tested on: EGFR
# 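Also: KINOMEscan kinase panel screen.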
SMILES,%Inh [1] [%],%Inh [2] [%],%Inh [3] [%],%Inh [4] [%],%Inh [5] [%],%Inh [6] [%],%Inh [7] [%],%Inh [8] [%],%Inh [9] [%],%Inh [10] [%]
COc1ccc(Nc2nccc(N3CCC(NC(=O)c4cccc(NC(C)=O)c4)C3)n2)cc1 (centres unmarked) [GSK1379732],41,33,0,13,24,0,8,87,7,16
Nc1nc(-c2ccccn2)c(-c2ccnc3ccccc23)s1 [GW548057],33,45,10,0,0,3,1,0,9,16
CN1c2ccc(-c3ccc(C(=O)NCCO)cc3)cc2-c2[nH]ncc2S1(=O)=O,0,29,7,0,24,29,47,49,31,0
Nc1nc(-c2cccnc2)c(-c2ccnc3ccccc23)s1 [GW684083],43,60,0,0,32,0,20,0,9,0
CS(=O)(=O)CCNCc1ccc(-c2ccc3ncnc(Nc4ccc(OCc5ccccc5)c(Cl)c4)c3c2)o1.Cl [GW574783],39,25,2,16,16,0,0,0,0,100
